Screening results from PubChem BioAssay.
FUS suppressor: rescues growth of FUS-expressing yeast. S. cerevisiae FUS-expressing, growth rescue, OD600, 24 h. Potency, µM (series often up to 76.6 µM), most hits filed as activators. hit rate 0.24% among 390,000. AID 1347120;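 further: plate controls were DMSO vehicle for no effect and reference control for full effect; nearly all actives have a fitted effect of over 55% in size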
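Toxicity suppression screen in FUS-yeast. Cells induced with 2% galactose, starting OD 0.005, treated 24hr at 30C with compounds at multiple final concentrations; growth by OD600.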
TDP43 rescue: TDP-43 toxicity inhibition in yeast; TDP-43 expressing yeast growth rescue, BacTiter-Glo, 24 h; Potency, µM (titrated, usually from 46.1 µM), without a hit: at the top dose growth rescue (activation), hits mostly activators; hit rate 1.8% among 410,000; further: % of control where 0% means no effect; nearly all actives have a fitted effect of over 50% in size
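Yeast cells expressing TDP-43 under galactose induction are exposed to compounds for 24 hr at 30 deg C. BacTiter-Glo luminescence measures growth, so protective compounds score as activators.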
aSyn rescue: inhibitors of alpha-synuclein toxicity in yeast; Yeast expressing alpha-synuclein, growth rescue, BacTiter-Glo, 24 h; Potency, µM (titrated, usually from 46.1 µM), without a hit: at the top dose growth rescue (activation), hits mostly activators; hit rate 0.14% among 370,000; AID 652106; further: % of control where 0% means no effect; nearly all actives have a fitted effect of over 65% in size
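Galactose-induced alpha-syn yeast (OD600=0.02, raffinose-pregrown) + pinned cpd, 24 hr, 30 deg C; growth by BacTiter-Glo luminescence. Growth restoration scores as activation.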
BCR signal inh: chronic active BCR signaling inhibition; ABC-DLBCL IkBa-CBG/CBR reporter, luminescence ratio, 4 h; Potency, µM (series often up to 46.1 µM), inactives show at the highest dose activity change, negative = inhibition, most hits filed as inhibitors; hit rate 0.05% among 340,000; active means well fitted inhibition curve with a large enough effect in the signal ratio, with a control signal flat, not every such curve was filed as active; inconclusive means small, poorly fitted or top-dose-only effect, or effect the other way, or a change in a side signal; the % refers to the signal ratio;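 further: plate controls were basal doxycycline-induced cells for no effect and cells given 10 µM MG132 for full effect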
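Compounds up to 46 uM were incubated four hours with TMD8 cells whose green CBG68 luciferase is fused to IkappaBalpha; red CBR luminescence normalised the signal, and concentration-effect curves were fitted to fusion, red and ratio data.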
Abeta rescue: restores growth of yeast expressing A-beta42 peptide. yeast expressing A-beta42, growth rescue, OD600, 48 h; response scale: 0% DMSO, 100% iron-clioquinol control. Potency, µM (highest dose often 46.1 µM), most hits filed as activators. hit rate 0.063% among 410,000. AID 1347071; further: nearly all actives have a fitted effect of over 55% in size
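Yeast growth medium received pinned compounds, then yeast cells expressing toxic A-beta were added; plates incubated at 30 C for 48 hr. Growth read as absorbance at 600 nm, normalized to DMSO and equimolar FeCl3 plus clioquinol controls.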
uPA surface inh: blocks generation of uPA at the cell surface | hit rate 0.31% among 330,000 | AID 540303 | Potency, µM (titrated, usually from 38.3 µM), inactives show at the highest dose activity change, negative = inhibition, usual class: inhibitors | cell surface uPA generation assay, qHTS; active means well fitted inhibition curve with a large enough effect; inconclusive means small, poorly fitted or top-dose-only effect; inactive means no such curve, though single readings can be large or run the other way; tested in mouse RAW 264.7 cells; further: on the % scale 0 is the no-effect control and ±100 the full control effect; nearly all actives have a fitted effect of over 55% in size
An asterisk follows results filed as active; i = inactive; u = inconclusive; x = not tested or not shown; [ ] = dose if it differs, or a comment. A selection: hits, their analogues and other compounds. The true share with any hit is near 2.3%. Unless noted, the call rests on the fitted dose curve; in most records, active means well fitted curve in the direction sought with a large enough effect; inconclusive means small, poorly fitted or top-dose-only effect, or another doubt; inactive means no such curve, though single readings can be large; an effect the other way counts as inactive or inconclusive. Potency means the concentration at half of the fitted maximal effect.

SMILES | FUS suppressor | TDP43 rescue | aSyn rescue | BCR signal inh | Abeta rescue | uPA surface inh
O=C(O)c1cccc(COc2ccccc2Cl)c1 | i | -41.3% | -12.5% | u | i | x
O=C(COC(=O)c1cc(Cl)ccc1[N+](=O)[O-])Nc1cccc2ccccc12 | x | 20µM* | -2.0% | u | i | 1.8%
O=C(CSc1ccccc1)Nc1ccc(N2CCN(c3ccccc3)CC2)c(F)c1 | i | 10.5% | -0.1% | -7.5% | i | 7.3%
O=C(c1cnn(-c2ccc(F)cc2)c1-n1cccc1)N1CCN(c2ccccc2)CC1 | i | 14.1µM* | 6.9% | x | i | x
CC(=O)OC[C@@H]1CN(Cc2cccc(C(F)(F)F)c2)C[C@H](n2cnc3c(NCc4ccco4)ncnc32)O1 | u | 11.2µM* | 3.2% | x | i | x
CCOC(=O)Cn1cc(C(=O)c2cccs2)c2ccccc21 | i | 17.8µM* | -0.5% | 8.6% | i | 2.9%
CC(Cc1cccs1)NC(=S)Nc1ccc(Cl)cc1 (stereo unspecified) | i | -13.5%[0.397 µM] | -18.0% | 14.0% | u | -4.5%
COc1ccc(-c2cc(C#N)nc(Oc3ccc(Cl)cc3)n2)cc1 | x | 0.0% | 3.9% | -8.7% | i | -19.3%
Cc1onc(-c2c(F)cccc2Cl)c1C(=O)c1ccccc1 | i | 0.0% | 16.8% | 1.0% | u | -0.6%
Cc1cccc(-n2ccnc2SCC(=O)Nc2nccs2)c1 | i | 22.2% | -1.2% | u | i | 7.0%
Cc1cc(C)c(S(=O)(=O)ON2C(=O)c3ccccc3C2=O)cc1C | x | u | -69.6% | u | i | -4.3%
CCCCC1Cc2[nH][nH]c(=O)c2C(c2ccc(Cl)cc2)O1 (stereo unspecified) | u | 11.2µM* | -5.2% | x | i | x
CCCC(=O)N(Cc1cc(=O)[nH]c2ccccc12)c1cccc(C)c1 | i | -3.5% | -2.8% | -3.3% | i | -3.1%
Cc1cccc(N2CCN(C(=O)c3cccc(S(=O)(=O)N4CCCCC4)c3)CC2)c1C | i | 7.08µM* | 6.1% | 1.7% | i | 3.6%
O=C(Nn1cc(C(=O)Nc2ccccc2F)c2ccccc2c1=O)c1cnccn1 | i | -6.5% | -17.8% | 0.0% | i | -8.0%
O=C(O)C(Cc1c[nH]c2ccccc12)NS(=O)(=O)c1ccc(Cl)c(C(F)(F)F)c1 (stereo unspecified) | i | -8.1% | -1.6% | -0.1% | i | 1.3%
O=C(N/N=C\c1cccc([N+](=O)[O-])c1O)C1COc2ccccc2O1 (stereo unspecified) | i | 11.2µM* | 6.31µM* | 7.7% | i | -12.3%
COc1ccc(S(=O)(=O)Nc2cccc(-c3ccc4nncn4n3)c2)cc1F | i | 4.0% | -0.7% | u | i | 2.82µM*
N#Cc1ccc(-c2csc(NC(=O)c3cc(-c4cccs4)nc4ccccc34)n2)cc1 | i | -5.6% | -6.3% | -7.4% | i | 7.6%
Cc1ccc(Nc2nc(CSc3nnnn3-c3ccccc3)cs2)cc1 | i | 14.1µM* | -8.4% | x | i | 4.8%
CN(Cc1nc(-c2ccc(Cl)cc2)no1)C(=O)c1ccco1 | i | -14.9% | 8.1% | -0.2% | i | 5.9%
Cc1cc(SCC(=O)c2ccc(O)c(O)c2)nc2ccccc12 | i | 22.4µM* | u | u | i | -5.2%
Cc1ccc(C(=O)n2c(N)nc3ccccc32)cc1 | i | -8.0%[0.397 µM] | -26.2% | u | i | -17.6%
Cc1ccc(C(=O)CSc2nc3c([nH]2)c(=O)n(C)c(=O)n3C)cc1 | i | -20.1% | 2.5% | u | i | -0.8%
Oc1ccc(/C=N/NC(=S)Nc2cccnc2)cc1 | i | 13.5% | -2.7% | u | i | 3.98µM*
SMILES | FUS suppressor | TDP43 rescue | aSyn rescue | BCR signal inh | Abeta rescue | uPA surface inh
CCOC(=O)c1nn(-c2ccc(Cl)cc2)cc1O | i | 11.3% | -11.4% | -0.2% | i | -14.2%
COc1ccc(CN2CC[C@H]3C=CC[C@@H](C(=O)NCCc4ccccc4)[C@H]3C2=O)cc1OC | i | 20.5% | 0.4% | x | i | 13.8%
Cc1nn(C)cc1CN(C)C(=O)CC12CC3CC(CC(C3)C1)C2 | x | 22.4µM* | -1.2% | 1.0% | i | -1.6%
Cc1ccc(C(=O)c2cn(Cc3ccccc3C)c3nc(C)ccc3c2=O)cc1 | 25.1µM* | u | x | x | i | x
O=C(NCc1ccccc1)c1nc(S(=O)(=O)Cc2ccccc2)ncc1Cl | i | 10µM* | 21.2% | u | i | u
Cc1ccc(NS(=O)(=O)c2ccc(C(=O)N3CCN(S(=O)(=O)c4ccccc4)CC3)cc2)cc1 | u | 0.0% | 8.6% | 0.0% | i | 7.08µM*
CCOC(=O)N1CCN(S(=O)(=O)c2ccc(C(=O)NNc3nc4cc(C)cc(C)c4s3)cc2)CC1 | i | 5.62µM* | 1.5% | 0.1% | i | u
Cc1nnc(SCc2cccc(CSc3nnc(C)s3)c2)s1 | i | u | -1.0% | u | i | -4.6%
CCOC(=O)c1c(NC(=O)C2c3ccccc3Oc3ccccc32)sc2c1CCC(CC)C2 (stereo unspecified) | i | 19.1% | x | x | i | x
CN(C)Cc1c(C(=O)N/N=C/c2cccc(OCc3c(F)cccc3Cl)c2)nnn1-c1nonc1N | i | 8.3% | 2.5% | 5.7% | i | -2.9%
CCCCN(CCCC)c1ncnc2c1cnn2-c1cccc(C)c1 | i | 3.1% | x | 24.8% | i | x
Cc1nc2ccccc2c(=O)n1NC(=O)c1ccc(C(C)(C)C)cc1 | i | 15.5% | -8.8% | -2.5% | i | 5.5%
Cc1ccc(C)c(N2CCN(C(=O)c3ccc(N4CCCC4=O)cc3)CC2)c1 | i | 20µM* | 2.4% | -11.1% | i | -5.9%
CCc1ccc2oc(-c3ccc(OC)cc3)cc(=Nc3cccc(C(=O)O)c3)c2c1 | i | 12.2% | -2.6% | u | i | -8.7%
O=C(Nc1ccc(OCc2ccccc2)cc1)c1ccccc1 | i | 9.3% | -4.9% | u | i | 5.1%
Cc1ccc(-n2c(SCC(=O)Nc3ccc(S(=O)(=O)Nc4cc(C)nc(C)n4)cc3)nnc2-c2ccc(C(C)(C)C)cc2)cc1 | 22.4µM* | x | x | x | x | x
NC(=O)C1CCCN(C(=O)c2ccc(Cl)cc2)C1 (stereo unspecified) | i | -14.6% | 2.1% | 2.2% | i | 5.1%
CCOc1ccc(NS(=O)(=O)c2ccc(NS(=O)(=O)c3ccc(SC)cc3)cc2)cc1 | 28.2µM* | -4.2% | 0.2% | -8.2% | i | -12.7%
CC(=O)c1cc(F)ccc1OCC(=O)Nc1ccc2c(c1)OCO2 | i | 0.0% | -4.1% | 0.6% | i | -5.1%
Cc1ccccc1Nc1sc(C(=O)c2ccccc2)c(N)c1C(=O)NCc1ccc(Cl)cc1 | i | 8.0% | x | u | i | x
CCN(C(=O)C(NS(=O)(=O)c1ccc(Br)s1)c1ccccc1)c1ccc(C)c(C)c1 (stereo unspecified) | i | 6.7% | x | x | i | x
